# This is a sample that favours compounds with a hit; in the whole collection about 12% have one here.
# FMDV inh: foot and mouth disease virus antiviral activity. Potency, µM (titrated, usually from 57.9 µM), usual class: inhibitors. 1.2% of 410,000 active. FMDV antiviral cell-based qHTS; calls by dose curve; tested in HEK293T cells; further: read-out not given here; nearly all actives have a fitted effect of over 45% in size
# Shiga toxin inh: inhibitors of Shiga toxin in Vero cells | Vero cells, Shiga toxin protein synthesis inhibition reporter | inhibition, % at 38.7 µM | 9.2% of 290,000 active; in the data active means inhibition mostly above about 28%, no sharp cut-off; inactive means mostly below about 43%
# CHX counter: affects cycloheximide protein synthesis inhibition readout, counter-screen | cell reporter, cycloheximide protein synthesis inhibition counterscreen | max response, % | 12% of 300,000 active; in the data active means max response mostly above about 13%, no sharp cut-off; inactive means mostly below about 14%; further: read at 38.3 µM for the half of the compounds with a filed dose
# Sm TGR block: blocks Schistosoma mansoni thioredoxin glutathione reductase | purified TGR, DTNB reduction, TNB absorbance 405 nm | Potency, µM (doses to about 114 µM), hits mostly inhibitors | 3% of 360,000 active; active means well fitted inhibition curve with a large enough effect; inconclusive means small, poorly fitted or top-dose-only effect; inactive means no such curve, though single readings can be large or run the other way; further: nearly all actives have a fitted effect of over 60% in size
#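 Kinetic colorimetric format: TGR-catalysed, NADPH-driven DTNB reduction monitored via TNB absorbance. Enzyme dispensed at 20 nM; compound exposure 15 min at room temperature before reaction start.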
# Numbers stand for hits; – = inactive; ? = inconclusive; · = no result given.
SMILES,FMDV inh,Shiga toxin inh,CHX counter,Sm TGR block
CCCCCC(=O)N(c1ccc(OCC)cc1)S(=O)(=O)c1ccc2c(c1)n(C)c(=O)n2C,?,·,·,–
COc1ccc(CC(=O)N(Cc2nc(-c3ccc(C)cc3)no2)C(C)C)cc1,–,·,·,–
Cc1cc(N/N=C\c2ccccc2)nc(-c2ccccc2O)n1,–,83,84,–
CC(=O)c1cc(-c2ccc(F)cc2)n(CCC(=O)Nc2nc3c(C)cccc3s2)c1C,–,·,·,–
NC(=O)c1c(-c2ccc(Cl)cc2Cl)csc1NC(=O)Cc1ccccc1,?,–,15.8,–
O=C1CC[C@H](O)CCN1[C@H](CSc1ccccc1)Cc1ccccc1,–,–,–,–
O=C(N/C=C/c1ccccc1)Nc1ccc(Cl)cc1,–,198,74,–
O=C(NNC(=O)C12CC3CC(CC(C3)C1)C2)[C@@H]1C[C@H]1c1ccccc1,–,45.6,25.8,–
O=C(Nc1ccc(S(=O)(=O)N2CCc3ccccc32)cc1)c1ccc2c(c1)OCO2,–,36.4,31.0,–
CN(C)CCCOC(=O)c1sc2ccccc2c1Cl,–,59,39,–
OC(c1ccccc1)C1CN(Cc2ccccc2)CCC1(O)c1ccccc1 (stereo not given),·,–,–,20µM
OC(COc1ccc(-c2ccccc2)cc1)CN1CCOCC1 (stereo not given),·,–,21.9,–
CN(C)C(=S)c1ccc(N(C)C)cc1,–,–,–,–
Cc1ccsc1CN(Cc1ccco1)c1cnc(S(C)(=O)=O)nc1C(=O)Nc1ccc(Cl)cc1,–,·,·,–
O=C(NCCCN1CCN(c2ccccc2F)CC1)c1ccc2nc(N3CCCCC3)sc2c1,–,·,·,–
CCOC(=O)c1cccc(NC(=O)N2CC(CC)Sc3ccccc32)c1 (stereo not given),–,·,·,–
Cc1ccc(C(O)(CCN2CCCCC2)c2ccccc2)cc1 (stereo not given),–,–,–,11.2µM
CCc1nn2c(=O)cc(COC(=O)c3ccccc3NC(=O)COc3ccc(C)c(C)c3)nc2s1,–,·,·,–
CCn1c(=O)cc(SCC(=O)NCc2ccc(Cl)cc2)c2ccccc21,–,·,·,–
O=C(Nc1ccc(N2CCOCC2)cc1)c1cccnc1,–,38.0,27.9,–
O=C(Nc1cnn(Cc2ccccc2)c1)c1nc2ncccn2n1,–,46.4,38.0,–
Cc1cc(-n2c(C)cc(C(=O)COc3ccccc3[N+](=O)[O-])c2C)no1,–,–,–,–
Cc1ccc(NC(=O)CN2C(=O)C(c3ccc(C)cc3)=NC23CCCCCC3)cc1,–,·,·,–
CN(C)C(=O)c1ccc(NC(=O)CSc2nnc(-c3ccc4c(c3)OCO4)o2)cc1,–,·,·,–
CC(=NNC(=O)c1cccs1)c1ccc2c(c1)OCCO2,–,·,·,·
SMILES,FMDV inh,Shiga toxin inh,CHX counter,Sm TGR block
COc1cc(/C=C(\C#N)c2nc3ccccc3[nH]2)cc(Br)c1OCc1ccc(F)cc1,?,–,–,–
CCc1cccc(NC(=O)c2ccc3c(c2)c(C)c(C)n3Cc2ccc(F)cc2)c1,–,·,·,–
O=Cc1c[nH]c2ccc(C(=O)c3ccccc3)cc12,–,·,32,–
CCOc1ccc(NC(=O)CNC(=O)c2ccco2)cc1,–,–,18.0,–
CCOC(=O)N/N=C(\C)c1cccs1,–,96,35,–
CC1CCC/C(=N\NC(=S)Nc2ccccc2)C1 (stereo not given),–,102,79,–
CN(C)c1ccc(-c2nc(N3CCNCC3)c3ccccc3n2)cc1,–,·,·,·
Cc1nc(N)nc(COc2ccccc2)n1,–,46,37,–
CCC(C)NC(=O)Cn1c(=O)ccc2cc(S(=O)(=O)N3CCCC3)ccc21 (stereo not given),–,·,·,–
O=C(Cn1cc2c(n1)CCCCC2)N1CCCCC1,–,–,17.9,–
O=C(/C=C/c1ccc(OC(F)F)cc1)Nc1cccc(S(=O)(=O)NC2=NCCCCC2)c1,?,57.3,28.7,–
COc1ccc(OCC(=O)Nc2ccc(N3CCN(C(=O)c4ccccc4)CC3)c(Cl)c2)cc1,11µM,–,–,–
O=C(CN1C(=O)S/C(=C/c2ccc(N3CCOCC3)cc2)C1=O)N1CCOCC1,–,36,17,–
O=c1oc2ccccc2c2c1C1O[C@](c3ccsc3)(Cc3c1ccc1ccccc31)O2,·,–,19,8.9µM
O=C(O)CC(NS(=O)(=O)c1ccc(Br)s1)c1ccccc1 (stereo not given),–,·,·,–
Cc1nc2nncn2c(NCc2ccc(Cl)cc2)c1C,–,·,·,–
COc1ccc(Cn2c(=O)[nH]c3cc(C(=O)N4CCN(c5ccccc5OC)CC4)ccc3c2=O)cc1,18µM,–,–,–
Cc1ccc(-c2cc(C(=O)NC3CCCCC3)no2)cc1,–,–,20,–
Cn1cc(S(=O)(=O)N2CCCCCC2)cc1C(=O)Nc1ccc(Cl)c(C(F)(F)F)c1,–,·,·,–
Cc1ccc2oc(C(=O)Nc3c(C(=O)Nc4cccc(Cl)c4)oc4ccccc34)cc(=O)c2c1,–,·,·,–
O=C(COC(=O)c1cnccn1)c1ccc(Cl)c([N+](=O)[O-])c1,–,–,–,39.8µM
O=C(CN1CCOC1=O)N1CCCC(N2CCN(c3cccc(C(F)(F)F)c3)CC2)C1 (stereo not given),–,–,–,40µM
O=C(NCC(=O)N1CCCCCC1)c1ccc(Cl)cc1,–,64.8,29.4,–
CC(/C=N/n1c(-c2cccnc2)n[nH]c1=S)=C\c1ccco1,–,–,–,40µM
CC1CCC(NC(=O)C2CCN(c3c4c(nc5ncnn35)CCC4)CC2)CC1 (stereo not given),–,49,20,–
SMILES,FMDV inh,Shiga toxin inh,CHX counter,Sm TGR block
CC(/C=N/NC(=O)c1nn(C)c(C)c1Br)=C\c1ccccc1,–,117.4,63.4,–
O=C1C(=O)N(CCO)C(c2ccccc2[N+](=O)[O-])/C1=C(\O)c1ccccc1 (stereo not given),–,–,–,–
CCCCOCCCNC(=O)c1cccs1,·,–,–,–
CCOc1ccccc1CNC(=O)c1ccc(N2Cc3ccccc3Oc3ncccc32)s1,–,·,·,–
COc1ccc2c(c1)c(=O)c(C(=O)c1ccccc1)cn2CC(=O)Nc1ccc2c(c1)OCO2,–,·,·,–
COc1ccc(OC)c(CNC(=O)c2ccccc2NC(=O)c2nsc3ccccc23)c1,–,·,·,–
Cc1cc(C)cc(C(=O)NCCCc2ccccc2)c1,–,–,–,·
c1ccc2nc(-c3nc4ccccc4[nH]3)ccc2c1,–,–,14,–
COc1cccc(NC(=O)C2CCCN2S(=O)(=O)c2ccc3nc(-c4ccccc4)[nH]c3c2)c1 (stereo not given),?,·,·,–
Oc1cc2c(cc1O)[C@@H]1c3ccc(O)c(O)c3OC[C@]1(O)C2,–,·,·,·
CCOC(=O)c1ccccc1NC(=O)Cn1c(=O)n(Cc2nc(-c3ccccc3)no2)c(=O)c2ccccc21,–,·,·,–
COC(=O)CCc1c(COC(C)=O)[nH]c(C(=O)OCc2ccccc2)c1C,–,–,–,3.5µM
Cc1cccc(Cn2ccc(NC(=O)c3ccc4c(c3)OCO4)n2)c1,–,74,28,–
O=C(Nc1ccon1)c1sc2cc(Cl)ccc2c1Cl,–,–,–,–
COc1ccc(Cl)cc1NC(=O)Cn1nc(Cc2ccncc2)c2ccccc2c1=O,–,·,·,–
O=C(/C=C/c1ccco1)N(Cc1ccccc1F)C1CCS(=O)(=O)C1 (stereo not given),–,–,–,10µM
COc1c(O)c(=O)n2c3ccccc3c3ccnc1c32,–,·,·,3.98µM
CCC(=O)Nc1c2c(nn1-c1ccc(C)cc1C)CSC2,–,–,–,?

# Screening data from PubChem.
